Results filed as inconclusive are left out. The source made the active and inactive calls. Calls follow the shape of the dose curve; as a rule, active = well fitted cell-killing curve with a large enough effect in the repeat runs; inconclusive = weak or mixed curves, or effect the other way; inactive = no such curve, though single readings can be large or run the other way.
% is scaled to controls: 0 for no effect and ±100 for the full control effect.

This assay can be described thus: qHTS assay to identify small molecule agonists of the estrogen receptor alpha (ER-alpha) signaling pathway in the presence of an antagonist - cell viability counter screen (AID 1259386). Also: nearly all actives have a fitted effect of over 30% in size. The following applies: VM7Luc4E2 viability, CellTiter-Fluor fluorescence, 22 h; series mostly up to 92.4 µM. From the text:
National Center for Advancing Translational Sciences [NCATS]
NIH Chemical Genomics Center [NCGC]
U.S. Environmental Protection Agency [EPA]
National Institutes of Environmental Health Sciences [NIEHS]
National Toxicology Program [NTP]
U.S. Food and Drug Administration [FDA]
Estrogen receptor (ER), a member of nuclear hormone receptor plays an important role in development, metabolic homeostasis and reproduction. Two subtypes of ER, ER-alpha and ER-beta, have similar expression patterns with some uniqueness in both types. Endocrine disrupting chemicals (EDCs) and their interactions with steroid hormone receptors like ER causes disruption of normal endocrine function. Therefore, it is important to understand the effect of environmental chemicals in ER signaling pathway. For identifying ER agonists, VM7Luc4E2 cell line has been used in the current assay.
VM7Luc4E2 cell line (provided by Denison MS, University of California) endogenously expresses full-length ER-alpha and is stably transfected with a plasmid containing four estrogen responsive elements (ERE) upstream of a luciferase reporter gene. This current screening for measuring luciferase reporter gene activity using VM7Luc4E2 cells against Tox21 10K library collection is a confirmation study on agonist mode screening in presence of ER-antagonist (ICI-182,780) at 10.0nM final concentration. The cytotoxicity of the compounds was tested in parallel by measuring the cell viability using CellTiter-Fluor assay system (Promega, Madison, WI) in the same wells.
Tox21 Assay Protocol Summary:
VM7Luc4E2 cells were cultured in phenol red free assay medium containing 10% charcoal stripped FBS for 5 days prior to the assay. The cells were dispensed at 4,000 cells in 4uL of assay medium per well into white wall/solid-bottom 1536-well plates (Corning Life Sciences, Corning, NY) using a Multidrop Combi (Thermo Fisher Scientific Inc., Waltham, MA) dispenser. After the assay plates were incubated at 37C and 5% CO2 for 24hr, 1uL of 10.0nM (final concentration) ICI-182,780 or assay buffer was added using two separate tips of Flying Reagent Dispenser (FRD, Aurora Discovery, San Diego, CA). Then 23nL of compounds dissolved in DMSO at 15 concentrations and positive controls or DMSO only was transferred to the assay plates by a Pintool station (Wako, San Diego, CA). The assay plates were incubated at 37C and 5% CO2 for 22hr. After 21hr incubation at 37C, 1uL/well CellTiter-Fluor reagent (Promega Corporation, Madison, WI) was added to each well using FRD and after 1hr incubation at 37C and 5% CO2, the fluorescence signal was measured on ViewLux plate reader (PerkinElmer, Shelton, CT).
A general note: In qHTS, concentration-response curves come from the screen itself.
On to `CC(=O)c1c(C)cc(C(C)(C)C)cc1C`, for which the outcome was inactive.
With `C=CC(=O)CC`, the outcome was inactive.
As for `O=S(=O)(O)c1ccc(Cl)cc1`, the result was inactive.
With `CCC(=O)OCCOc1ccccc1`, the result was inactive.
Same read-out and setting: the value for `CC(=O)OC/C=C(/C)CCC=C(C)C` was “inactive”.
Regarding `CCCCCCCCCCCCCCCCN(C)C`, the activity change, negative = cytotoxicity is 0.513% [at 8.39 µM] (inactive).
For the compound `Cc1ccc(O)c([N+](=O)[O-])c1`, the result was inactive.
Consider `CC(C)c1cc(C(C)C)cc(C(C)C)c1`, for which the outcome was inactive.
`Cc1ccccc1C#N`: the outcome was inactive.
Consider `O=Cc1ccccc1S(=O)(=O)O`, for which the result was inactive.
Same read-out and setting: the value for `CCN(CC)CC(=O)Oc1ccc(NC(C)=O)cc1` was “inactive”.
With `C=CCCCCCCCCCCCCCC`, the activity change, negative = cytotoxicity is 1.42% [at 19 µM] (inactive).
For `O=C[C@@H](O)[C@H](O)[C@H](O)CO`, the result was inactive.
In the case of `N#Cc1cc(NC(=O)C(=O)O)c(Cl)c(NC(=O)C(=O)O)c1`, the outcome was inactive.
Take `CCOC(=O)[C@H](CCc1ccccc1)N[C@H]1CS[C@H](c2cccs2)CN(CC(=O)O)C1=O`: the outcome was inactive.
Take `CCOCCOCCOC(C)=O`: the outcome was inactive.
Regarding `Clc1cc(Cl)c(Cl)c(Cl)c1Cl`, the outcome was inactive.
As to `O=C(O)P(=O)(O)O`, the outcome was inactive.
As to `O=C(O)CCC(=O)Nc1ccc(S(=O)(=O)Nc2nccs2)cc1`, the result was inactive.
Turning to `CC(C)(C)OC=O`, the outcome was inactive.
`COCc1nnc(-c2ccc[n+]([O-])c2)n1-c1c(Cl)c(Cl)cc2[nH]c(=O)c(=O)[nH]c12`: the result was inactive.
As to `CC(C)C(=O)Nc1cccc(C2CN3CCSC3=N2)c1` (stereo not given), the outcome was inactive.
As for `CN(C)CCc1c[nH]c2ccc(C[C@H]3COC(=O)N3)cc12`, the result was inactive.
For `CC(=O)/C=C/C=C1/C2CCC(C2)C1(C)C` (stereo not given), the result was inactive.
Still for that read-out and setting: then `CCN1CCN(C(=O)N[C@@H](C(=O)N[C@@H]2C(=O)N3C(C(=O)O)=C(CSc4nnnn4C)CS[C@H]23)c2ccc(O)cc2)C(=O)C1=O`, with “inactive”.
For the compound `CN(C)CCCN(C)C`, the activity change, negative = cytotoxicity was 0.833% [at 8.39 µM] (inactive).
With `CCOC(=O)COc1ccc2c(C)c(CCN(CC)CC)c(=O)oc2c1Cl`, the outcome was inactive.
Same read-out and setting: then `C/C=C/C(=O)CCCC`, with “inactive”; and `CCC(C)(C)C`, with “inactive”.
Take `CC(=O)SC[C@@H](C)C(=O)N1CCC[C@H]1C(=O)N[C@@H](Cc1ccccc1)C(=O)O`: the outcome was inactive.
The same measure, in the same setting: the value for `COC(=O)N/N=C/c1c[n+]([O-])c2ccccc2[n+]1[O-]` was “inactive”; that for `C=CC(=O)OCC[N+](C)(C)C` was “inactive”; that for `CCCCCCCCCCCCCCBr` was “inactive”.
As to `Cc1ccc(OC(=O)CC(C)C)cc1`, the result was inactive.
In the case of `CC(=O)OCC(=O)[C@@]1(O)CC[C@H]2[C@@H]3CCC4=CC(=O)C=C[C@]4(C)[C@H]3[C@@H](O)C[C@@]21C`, the outcome was inactive.
Regarding `O=C1CCCc2c(O)cccc21`, the outcome was inactive.
Same read-out and setting: then `N=C(N)S(=O)O`, with “inactive”; and `O=C(O)/C=C(\CC(=O)O)C(=O)O`, with “inactive”; and `CCC(C)SSC(C)CC` (stereo not given), with “inactive”.
As to `Cc1nnc(C(=O)NC(C)(C)c2nc(C(=O)NCc3ccc(F)cc3)c(O)c(=O)n2C)o1`, the result was inactive.

For the origin of these results see PubChem BioAssay (Tox21).
